# Data as given in PubChem BioAssay.
# This is one part of the list. Activity calls are given as the source filed them.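 Rule for the calls, unless noted: active = mean inhibition across replicates above a set limit taken from the earlier primary screen (cut at about 21% in these data); inactive = the rest.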
# Molecular target: Receptor-interacting serine/threonine-protein kinase 2 (Homo sapiens) (UniProt O43353)
# Experiment: NOD2-RIPK2 binding disruptors, retest, confirmation, fluorescence, CHO cells, BLA complementation, triplicate (AID 624370);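 note: 0% = DMSO-only wells and the high end = clavulanate BLA-blocked wells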
# Conditions: CCF4 FRET, at 4.98 µM, stronger effect = higher value
# Receptor-interacting serine/threonine-protein kinase 2 (Homo sapiens), sequence (O43353 whole entry, looked up): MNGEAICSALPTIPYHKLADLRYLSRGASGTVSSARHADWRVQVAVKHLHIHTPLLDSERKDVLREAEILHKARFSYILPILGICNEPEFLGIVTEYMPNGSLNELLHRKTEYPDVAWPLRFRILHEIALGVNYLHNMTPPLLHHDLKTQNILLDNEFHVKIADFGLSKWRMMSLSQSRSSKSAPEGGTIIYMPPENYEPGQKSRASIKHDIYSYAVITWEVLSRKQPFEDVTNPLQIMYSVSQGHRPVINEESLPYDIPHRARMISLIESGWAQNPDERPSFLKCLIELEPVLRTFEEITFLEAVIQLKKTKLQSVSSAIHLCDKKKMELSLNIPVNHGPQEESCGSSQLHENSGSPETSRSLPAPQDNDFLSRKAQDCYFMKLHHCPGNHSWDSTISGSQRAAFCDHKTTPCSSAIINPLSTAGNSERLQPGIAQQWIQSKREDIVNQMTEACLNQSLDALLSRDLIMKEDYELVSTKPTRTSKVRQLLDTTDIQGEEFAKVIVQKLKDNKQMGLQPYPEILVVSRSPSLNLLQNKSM
row,Structure (SMILES),inhibition
1,Nc1c(C(=O)c2cccs2)sc2nsc(SCCN3CCCCC3)c12,19.8% (inactive)
2,COc1cc(/C=C(\C#N)c2nc3c(s2)CC(C)CC3)ccc1O (stereo unspecified),29.5% (active)
3,O=C(/C=C(O)/C=C/c1ccc(O)cc1)/C=C/c1ccc(O)cc1,64.2% (active)

# Test system: not listed separately
# Experiment: beta-lactamase reporter inhibitors in CHO cells, confirmation, artefact control for NOD2-RIPK2 interaction inhibitor project, cell-based, CHO-K1 CMV-bla, CCF4 FRET, fluorescence (AID 624371;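 active = mean inhibition above the low-control mean inhibition plus three low-control SD, cut at about 11% in these data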;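 note: 0% = DMSO only wells and 100% = clavulanate high control wells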)
# Conditions: CCF4 FRET ratio, counterscreen, at 4.98 µM, stronger effect = higher value
row,Structure (SMILES),inhibition
1,Nc1c(C(=O)c2cccs2)sc2nsc(SCCN3CCCCC3)c12,36.9% (active)
2,COc1cc(/C=C(\C#N)c2nc3c(s2)CC(C)CC3)ccc1O (stereo unspecified),39.6% (active)
3,O=C(/C=C(O)/C=C/c1ccc(O)cc1)/C=C/c1ccc(O)cc1,65.5% (active)
